Most compounds without a hit are left out; they make up all but 4.1% or so of the library.
hcDAF12 agonist: activates DAF-12 receptor from parasite H. contortus; HEK293 hcDAF-12 lit1-tk-luc reporter, luminescence; 0% DMSO, 100% Δ7-dafachronic acid; activation, % at 6.8 µM; actives 1.4% (n = 370,000);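 active = activation above the mean of all tested compounds plus 3 SD, cut at about 5.5% in these data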;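 also: 100% = response to 3 µM Δ7-dafachronic acid high control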
DAX1 inh-1: NR0B1 (DAX1) inhibition; P51843; HEK293 Gal4-DAX1 luciferase reporter, luminescence; inhibition, % at 6.75 µM; actives 0.99% (n = 340,000);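 active = inhibition above the mean over all tested compounds plus 3 SD, cut at about 4.2% in these data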;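 also: 0% = DAX1-transfected cells with DMSO and 100% = empty-vector control cells with DMSO; inhibition shows as a rise in luminescence from relieved DAX1 repression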
Target sequence (P51843 207-470 limits assumed): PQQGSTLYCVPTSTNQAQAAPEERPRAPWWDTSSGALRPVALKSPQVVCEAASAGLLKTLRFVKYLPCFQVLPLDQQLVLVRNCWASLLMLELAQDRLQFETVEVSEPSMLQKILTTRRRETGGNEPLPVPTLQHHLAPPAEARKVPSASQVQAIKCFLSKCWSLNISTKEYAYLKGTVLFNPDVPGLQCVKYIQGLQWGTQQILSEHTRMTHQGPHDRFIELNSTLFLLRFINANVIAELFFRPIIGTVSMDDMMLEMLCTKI
ssDAF12 agonist: activates DAF-12 receptor from parasite S. stercoralis; AID 652126; activation, % at 6.8 µM; HEK293 ssDAF-12/GRIP1 lit1-tk-luc reporter, luminescence; % of 3 µM dafachronic acid response; actives 1% (n = 370,000);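 active = activation above the mean over all tested compounds plus 3 SD, cut at about 0.9% in these data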;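 also: 0% = DMSO-only wells and 100% = 3 µM delta7-dafachronic acid wells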
DAX1 inh-2: inhibitors of DAX1 repression of SF-1 activated StAR promoter; HEK293T StAR-luciferase reporter, SF-1/DAX-1 repression relief; inhibition, % at 6.8 µM; actives 1.1% (n = 370,000);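 active = inhibition above the mean over all tested compounds plus 3 SD, cut at about 3.6% in these data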;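 also: 0% = DAX-1 cells with DMSO and 100% = cells lacking DAX-1 with DMSO; higher inhibition means more luminescence from relief of DAX-1 repression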
hgDAF12 agonist: hgDAF-12 agonism, primary luciferase screen | HEK293 GAL4-hgDAF12 UAS-luciferase reporter, agonist luminescence; normalized to butyrate control | activation, % at 6.8 µM | actives 1.8% (n = 370,000);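 active = activation above a cutoff set at the mean of all screened compounds plus 3 SD, cut at about 10% in these data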;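 also: 0% = DMSO wells and 100% = sodium butyrate wells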
* = called active by the depositor; / = no result given.

SMILES	hcDAF12 agonist	DAX1 inh-1	ssDAF12 agonist	DAX1 inh-2	hgDAF12 agonist
CN=CC1=C(O)C(C(=O)OC)C(C)(C)CC1=O (stereo unspecified)	-1	4.3*	-1	0	1
COc1ccc(Nc2nc3ccc(OC)cc3s2)cc1	0	1	-1	1	12*
CC(C)(C)SCCNC(=O)/C=C/c1ccc(F)cc1	2	2	1.4*	1	8
CC(=O)Nc1ccc(Sc2ncccc2C(=O)Nc2cc(Cl)cc(Cl)c2)cn1	1	0	1.1*	0	2
CCc1noc(C)c1C(=O)NNC(=O)c1nn(CC)c(=O)c2ccccc12	0	5.2*	-1	-1	1
CC1CCc2nn(CC(=O)NCCN3CCCCC3C)cc2C1 (stereo unspecified)	-1	5.8*	-1	1	5
O=C(O)c1ccc2c(c1)C(=O)N(c1cccc(S(=O)(=O)Nc3cccc(C(F)(F)F)c3)c1)C2=O	0	0	-1	0	3
COc1ccccc1CC(=O)NC1CCCc2ccccc21 (stereo unspecified)	-1	1	-1	0	1
O=C1/C(=C/c2cccnc2)CCc2c1[nH]c1ccccc21	1	0	-1	3	13*
COc1ccc(C(CC(=O)c2ccc3c(c2)OCO3)C(=O)O)cc1OC (stereo unspecified)	0	2	4.0*	-1	1
Cc1cc(N/N=C/c2ccncc2)nc2ccccc12	3	3	-1	3.9*	4
Cc1ccccc1N1CC(O)(c2cccs2)[N+]2=C1CCCC2 (stereo unspecified)	0	0	1.8*	-1	0
COc1cc(NC(=O)C2CCN(c3nnc(-n4cccc4)s3)CC2)cc(OC)c1	1	/	-2	0	1
CC(OC(=O)/C(C#N)=C/c1ccco1)C(=O)N(C)c1ccccc1 (stereo unspecified)	1	0	2.5*	-1	2
N#Cc1cc2cc(Cl)ccc2[nH]c1=O	-1	/	-1	4.1*	1
CCN1CCN(C(=S)c2ccc(O)cc2)CC1	-1	7.5*	-2	1	1
O=C(CSc1n[nH]c(=O)n1C1CC1)Nc1ccc(Cl)cc1Cl	-2	1	-1	-1	1
COc1ccc(CC(=O)N2N=C(c3ccncc3)CC2(O)C(F)(F)F)cc1 (stereo unspecified)	-2	-2	-1	-2	-1
COc1ccc(OCc2cc(C(=O)NC3CCOCC3)no2)c2ccccc12	6.3*	0	0	-2	3
COc1ccc(/C=C2\SC(=Nc3ccccc3OC)NC2=O)cc1	-3	4.3*	-2	-1	2
O=S(=O)(Nc1ccc(O)c2ccccc12)c1cccs1	6.7*	-2	1	-1	-2
S=C(Nc1ccccc1Cl)OCCN1CCCC12CCC(c1ccccc1)CC2 (stereo unspecified)	-1	/	-1	/	1
O=[N+]([O-])c1ccccc1S(=O)(=O)Nc1cccc(-c2ccc(N3CCCC3)nn2)c1	1	0	-1	2	3
CCC1(c2ccccc2)NC(=S)N(c2cccc(C)c2C)N1 (stereo unspecified)	3	-1	0	0	-1
O=C(Nc1ccc2[nH]ccc2c1)c1cccs1	2	-1	0	2	11*
SMILES	hcDAF12 agonist	DAX1 inh-1	ssDAF12 agonist	DAX1 inh-2	hgDAF12 agonist
CC(C)Cn1c(N)c(C(=O)COC(=O)c2ccc([N+](=O)[O-])o2)c(=O)n(C)c1=O	-1	-1	-2	-2	-2
COCc1cc(=O)n2[nH]c(C)c(-c3ccc(Cl)cc3)c2n1	0	0	-1	-2	13*
COc1ccc(-c2csc(NC(=O)c3c(C)noc3C)n2)cc1OC	-2	-2	-2	-3	-5
CCCc1cc(-c2ccc3c(c2)COc2c4ccccc4nn2-3)on1	3	4	0	2	9
COC(=O)[C@]12C[C@H](CC(=O)N3CCN(C(=O)C4CC4)CC3)C(=O)N(Cc3cccc4ccccc34)C1=C[C@H](C(C)(C)C)O[C@@H]2C	-1	/	-1	0	1
Cc1ncsc1C(=O)Nc1nc2c(s1)CCCC2	3	2	0	3	13*
CC(=O)N1CCN(Cc2nc3cc(NC(=O)COc4cccc(C)c4)ccc3n2C)CC1	-3	0	-2	-1	-3
Nc1nc(NCCCN2CCOCC2)nc(Nc2ccccc2F)c1[N+](=O)[O-]	-2	4.5*	-1	0	-4
O=C(COc1ccc(CO)cc1Cl)Nc1ccc(F)cc1	5	0	1	3	11*
CNC(C)C#Cc1ccc2c(=O)c3cc(C)c(C)cc3oc2c1 (stereo unspecified)	3	-2	0	1	11*
Cc1csc2c(=O)n(CCO)c(=O)[nH]c12	1	/	0	0	-1
COc1ccc(NC(=S)NNC(=O)c2cccs2)cc1	-1	1	0	3	3
COc1cccc(CNC(=O)CCNC(=O)C2CCN(S(=O)(=O)c3ccccc3)CC2)c1	0	0	-2	0	1
CC(=O)N(C)c1ccc(N=NC2C(=O)N(C(N)=S)N=C2C)cc1 (stereo unspecified)	4	5.3*	0	3	12*
Cc1nc2ccc(NC(=O)C3COc4ccccc4O3)cc2s1 (stereo unspecified)	3	2	-1	2	12*
COc1ccc(NC(=O)c2ccc3c(c2)OCO3)cc1Cl	3	2	1	4.0*	10*
O=C(N/N=C/c1ccc[nH]1)c1ccc([N+](=O)[O-])cc1	3	1	0	0	3
CCN(CC)C(=O)Cn1cc(S(=O)(=O)CC(=O)Nc2ccc(F)cc2)c2ccccc21	0	0	-1	0	0
Cn1c(=O)c(-c2cccc(Cl)c2)c(O)c2ccccc21	-1	3	-1	0	-2
C/C=C/COC(=O)c1[nH]c2c(c1C)C(=O)CC(c1ccco1)C2 (stereo unspecified)	-2	-4	0	2	-3
O=C1/C(=C\c2ccc3ccccc3c2)CCCc2ccccc21	5	3	0	3	10
O=C(NNS(=O)(=O)c1ccc(Cl)cc1Cl)c1cc2ncc(C(F)(F)F)cc2s1	6.0*	-1	1	0	4
CCCN(C(=O)Cc1ccc(S(=O)(=O)N2CCOCC2)s1)c1c(N)n(Cc2ccccc2)c(=O)[nH]c1=O	-1	1	-1	-1	1
CCS(=O)(=O)N1CCN(C2CCC(C)CC2)CC1 (stereo unspecified)	-1	0	1.1*	1	2
CC1(C)CC(=O)c2sc(NC(=O)C3COc4ccccc4O3)nc2C1 (stereo unspecified)	2	2	1.6*	2	7

Screening results from PubChem BioAssay.
